# Laboratory results from PubChem BioAssay (NCI).
# Where “and” joins values, the source holds several entries; their conditions need not be identical. Identical values can stand only once. This is part of a sample that, as a whole, favours compounds with a hit. Of some 83,000 tested, about 20% had one in any assay.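 Interpretation: 100, growth as untreated; towards 0, rising growth inhibition; 0, no net growth; 0 to -100, cell death. Compounds scoring below 10 were considered active.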 Unmarked numbers belong to inactive results. Calls of active or inactive are those of the source. Where a SMILES comes first, the peptide text is derived from it. [ ]: non-standard residue; d: D form. ξ: configuration not given here. ξD = NC(CC(=O)O)C(=O)O
# Key:
# Experiment in all cases: NCI-60 one-dose screen, 48 h (100 = growth as untreated, 0 = no growth, -100 = all killed)
# Conditions in all cases: 10 µM unless noted
# T-47D breast = system: T-47D breast
# BT-549 breast = system: BT-549 breast
# SW-620 colon = system: SW-620 colon
# MCF7 breast = system: MCF7 breast
# HCT-116 colon = system: HCT-116 colon
# HCC-2998 colon = system: HCC-2998 colon
# KM12 colon = system: KM12 colon
# MDA-MB-435 melanoma = system: MDA-MB-435 melanoma
SMILES,growth (T-47D breast),growth (BT-549 breast),growth (SW-620 colon),growth (MCF7 breast),growth (HCT-116 colon),growth (HCC-2998 colon),growth (KM12 colon),growth (MDA-MB-435 melanoma)
CC1(O)CCCCCC1,97%,96.1%,100%,96.8%,99.4%,98.8%,–,–
S=c1[nH]c2cc(Cl)ccc2s1,90.4%,100%,113%,95.2%,96.6%,97.4%,96.5%,–
O=C1C(=O)c2cc([N+](=O)[O-])ccc2-c2ccccc21,-35.6% (active),–,-81.1% (active),-55.3% (active),-92.5% (active),65.9%,-81.7% (active),-79.3% (active)
COc1cc([C@@H]2c3cc4c(cc3[C@H](OC3OC5COC(c6ccccc6)OC5C(O)C3O)[C@H]3COC(=O)[C@H]23)OCO4)cc(OC)c1OC (some centres undefined),107%,–,43.9%,10.5%,12.3%,-5.24% (active),42.9%,22.7%
COc1ccc2c(c1)c(CC(=O)O)c(C)n2C(=O)c1ccc(Cl)cc1,107%,66.9%,98.8%,83.7%,95.2%,108%,99.2%,–
CCN(CC)CC(O)c1cc(-c2ccc(Cl)cc2)nc2cc(Cl)ccc12 (centres undefined),12.9%,81.6%,31.5%,-28.4% (active),-0.822% (active),26.4%,-36.6% (active),–
C/C=C/c1cc2c(c(=O)o1)C(=O)[C@@H](O)[C@H](C)O2,20.4%,18.2%,19.5%,–,14.1%,79.5%,–,–
O=[N+]([O-])CC(O)c1ccccc1 (centres undefined),100%,112%,105%,81.1%,78.6%,98.9%,97.4%,–
CCCN(CCC)C(=O)c1ccc(C)cc1,78.5%,102%,94.9%,92.1%,98.3%,87.4%,102%,–
CCCCCCC1N=C(N)N=C(N)N1c1cccc(Cl)c1 (centres undefined),51.8%,25.2%,27%,22.4%,16.6%,10.3%,18.6%,–
N#CCc1cccc2ccccc12,105%,–,105%,87.4%,106%,109%,–,119%
Oc1c(Cl)cc(Cl)cc1C(c1cc(Cl)cc(Cl)c1O)C(Cl)(Cl)Cl,1.95% (active),7.91% (active),9.94% (active),4.85% (active),0.34% (active),–,-0.332% (active),–
O=[N+]([O-])c1ccc(C(Br)c2ccc([N+](=O)[O-])cc2)cc1,83.8%,77.3%,11.1%,–,21.3%,90.4%,60.3%,–
CCCCCCCCCCCC1N=C(N)N=C(N)N1c1cccc(Br)c1 (centres undefined),38.4%,–,-93.9% (active),-87.8% (active),-100% (active),-87.7% (active),-91.8% (active),22.4%
NNc1ccc(Cl)cc1Cl,52%,88.7%,53.7%,74.8%,87.1%,93.9%,51.3%,–
CN(C)c1ccc(/C=C/c2cc[n+](C)c(/C=C/c3ccc(N(C)C)cc3)c2)cc1,-2.17% (active),18.9%,9.01% (active),-6.46% (active),9.38% (active),12.4%,-55.6% (active),–
O=[N+]([O-])c1ccc([I+]c2ccccc2)cc1,-20% (active),–,19.5%,-29% (active),-31.4% (active),46.1%,-75.7% (active),20.8%
NC(=S)N/N=C/c1ncccc1O,25.2%,35.4%,35%,6.89% (active),5.32% (active),–,25.9%,–
CCC(C)(O)Cc1ccc(Cl)cc1 (centres undefined),94.9%,98.5%,99.4%,92.8%,97.7%,109%,101%,–
CCCCCCCCCCCCCCCCCC[S+](C)CC (centres undefined),16.6%,45.1%,28.1%,36.3%,27.8%,50.2%,-31.7% (active),–
O=[N+]([O-])c1ccc2c(c1)Cc1ccccc1-2,94%,–,95.8%,94.8%,91.3%,98.3%,98.3%,99.4%
O=C(C[P+](c1ccccc1)(c1ccccc1)c1ccccc1)c1ccccc1,89.9%,–,97.3%,90.6%,76.8%,93.9%,101%,98.5%
CCCCC(CCc1ccc([N+](=O)[O-])cc1)(C(C)=O)C(=O)OCC (centres undefined),90%,117%,91.4%,91.1%,92.2%,109%,92%,–
Cc1ccccc1NC(=O)Cc1csc2[n+]1C(=O)/C(=C/c1ccc([N+](=O)[O-])cc1)S2,84.2%,88.9%,107%,92.7%,84.4%,82.2%,–,–
OC(c1cc2ccc(C(F)(F)F)cc2c2cc(C(F)(F)F)ccc12)C1CCCCN1 (centres undefined),-90.5% (active),–,-100% (active),-90.8% (active),-86.5% (active),-86.7% (active),-97.3% (active),-100% (active)

SMILES,growth (T-47D breast),growth (BT-549 breast),growth (SW-620 colon),growth (MCF7 breast),growth (HCT-116 colon),growth (HCC-2998 colon),growth (KM12 colon),growth (MDA-MB-435 melanoma)
O=C(CCl)N1c2ccccc2Sc2c1ccc1ccccc21,84.3%,36.9%,11.1%,66.8%,16.4%,98.5%,87.2%,–
COC(=O)c1ccc(=O)c2nc3/c(=C/O)c(O)cc(=O)c3[nH]c12,25.6%,5.85% (active),29.5%,2.95% (active),-19% (active),24.9%,31.1%,–
Oc1ccc(Cl)cc1C(c1cc(Cl)ccc1O)C(Cl)(Cl)Cl,9.95% (active),44.9%,4.62% (active),8.95% (active),-35.2% (active),-45.5% (active),-55.5% (active),–
CC(C)(C)c1ccc(O)c(-c2ccccc2)c1,109%,131%,98.9%,–,102%,103%,104%,–
OC(c1cc(-c2ccc(C(F)(F)F)cc2)nc(C(F)(F)F)c1)C1CCCCN1 (centres undefined),-69.2% (active) and -89.5% (active) and -17.2% (active),52.1% and 93.5% and 85.3%,-80.4% (active) and -84.6% (active) and -55.6% (active),-88% (active) and -86.5% (active) and -59.3% (active),-82% (active) and -96.2% (active) and 3.87% (active),-66.8% (active) and -95% (active) and -74.6% (active),–,–
NC(=Nc1nc(-c2ccccn2)cc2ccccc12)c1ccccn1,16.4%,23.3%,11.8%,9.19% (active),5.82% (active),–,16%,–
Fc1ccc(NCCS)cc1,103%,–,102%,90%,111%,96.7%,98.3%,107%
CN(C)CCSC1=Nc2ccc(Cl)cc2C(c2ccccc2Cl)N(C)C1 (centres undefined),57.9%,76.4%,87.4%,27.8%,65.1%,81%,61.6%,–
Oc1ccc2ccccc2c1N=Nc1ccccn1,12.7%,–,–,0.0702% (active),1.41% (active),45.2%,–,49.9%
O/N=C1\c2ccccc2-c2ccc(F)cc21,–,97.4%,112%,25.6%,98.3%,95.1%,–,114%
NCC(=O)NC(CC(=O)O)C(=O)O (centres undefined) (H-Gly-[ξD]-OH),–,102%,98.9%,100%,106%,110%,107%,99.5%
CN(Cc1ccccc1)c1ccc(SC#N)cc1,–,43.9%,85.3%,76.3%,39.5%,89.8%,40.4%,94.7%
CCCCCCCCC(=O)OCCCC(CCC(CCC1CCCO1)OC(=O)CCCCCCCC)OC(=O)CCCCCCCC (centres undefined),–,92.7%,99.8%,100%,92.4%,123%,103%,104%
Oc1ccc2ccccc2c1N=Nc1nccs1,15.5%,–,24.7%,17.1%,-20.8% (active),-5.47% (active),25%,–
O=C1C=CC(=O)N1c1ccccc1,–,97.1%,80.9%,106%,75.1%,98.7%,–,109%
Nc1cc(-c2ccccc2)ccc1O,–,79.3%,121%,102%,98.1%,83.8%,–,111%
CCOC(=O)C1=C(C(=O)c2ccccc2)C(c2cccc([N+](=O)[O-])c2)C(C(=O)c2ccccc2)=C(C(=O)OCC)N1,–,89.9%,70.2%,13%,37.5%,105%,75.8%,91.6%
Oc1ccccc1N=Cc1ccccc1,–,79.7%,85.1%,74.3%,69.4%,100%,–,87%
O=[n+]1c2ccccc2n([O-])c2cc(Cl)ccc21,–,74.7%,53.2%,28.2%,28.7%,93.5%,79%,100%
CC[n+]1ccc(Nc2ccc(NC(=O)c3ccc(Nc4cc[n+](CC)c5ccc([N+](=O)[O-])cc45)cc3)cc2)cc1,–,92.6%,92.8%,36.7%,65.4%,104%,65.5%,74.4%
COc1ccc2nc3cc(Cl)ccc3c(NCCCCCN3CCCCC3)c2c1,–,19%,-27.4% (active),-33.5% (active),-61.5% (active),-76.7% (active),-12.8% (active),-92% (active)
Nc1ccc(C(=O)/C=C/c2ccccc2)cc1,–,61.1%,103%,73.3%,60.3%,100%,–,96.8%
CN(C)c1ccc(C(C#N)(c2ccccc2)c2ccc(N(C)C)cc2)cc1,–,72.9%,43.3%,39.9%,30.8%,51.2%,–,84.2%
CCOC(=O)NC(/C=C/c1ccccc1)NC(=O)OCC,–,107%,100%,101%,93.6%,112%,–,106%
Oc1ccc(Cl)cc1Cc1cc(Cl)ccc1O,–,37.1%,26.9%,31.9%,2.45% (active),50.7%,72.5%,36.7%
